Assay outcomes (PubChem BioAssay)
Rows were chosen to be rich in hits. Some 27% of all compounds tested hit in one or more screens of this group.
Cav32 inh = human Cav3.2 channel inhibition, primary screen; Cav3.2-expressing cells, Fluo-4 calcium fluorescence FDSS; active compounds read low; B-score at 10 µM; hit rate 4% among 100,000; AID 449739;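 active = single-dose well whose peak fluorescence ratio is a statistical outlier from its plate by either plate-standardised score or position-corrected B-score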
CYP2C9 inhib = blocks human cytochrome P450 2C9 | P11712 | CYP2C9 Supersomes, luciferin-H conversion, luminescence | hit rate 20% among 96,000 | inhibition, % at 5 µM;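 active = blocking of liver enzyme CYP2C9 beyond about 50% at 5 µM, limit read from the data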
CYP2C19 activ = increases human CYP2C19 enzyme activity; 96,000 tested, under 10 active; activation factor at 5 µM; recombinant CYP2C19, luciferin-H EGE luminescence; active compounds read high; 0 = fully inhibited enzyme, 1 = untreated enzyme;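 active = activation factor of at least 2 at 5 µM in the primary screen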;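 also: 0 = wells with 2.5 mM tranylcypromine and 1 = vehicle-only wells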
CYP2C19 inh = inhibitors of human CYP2C19; CYP2C19 Supersomes, luciferin-H EGE luminescence, 30 min; P33261; AID 778; inhibition, % at 5 µM; hit rate 21% among 96,000;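 active = CYP2C19 inhibition above a set limit at 5 µM in the primary screen, cut at about 50% in these data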;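 also: plate controls were negative control wells for no effect and 2.5 mM tranylcypromine positive control for full effect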
CYP2C9 activ = increases human cytochrome P450 2C9 activity | P11712 | recombinant CYP2C9, luciferin-H conversion, luminescence; active compounds read high; factor 1 = untreated enzyme, 0 = blocked | activation factor at 5 µM | hit rate 1.4% among 96,000;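 active = activation factor of 2 or more for CYP2C9 at a 5 µM dose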;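 also: 0 = sulfaphenazole-blocked wells and 1 = vehicle-only wells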
Starred values were filed as active, the others as inactive; nt = not tested or not shown.

SMILES	Cav32 inh	CYP2C9 inhib	CYP2C19 activ	CYP2C19 inh	CYP2C9 activ
COc1cc(-c2nnc(SCC(=O)N(Cc3ccccc3)C(C)(C)C)o2)cc(OC)c1OC	-3	16	0.1	85*	0.8
CN(Cc1ccccc1)S(=O)(=O)c1ccc(S(=O)(=O)N(Cc2ccc(F)cc2)C2CCCC2)cc1	-2.5	58*	1.1	-6	0.4
CCOC(=O)C1=C(C)OC(N)=C(C(=O)OCC)C1c1ccncc1 (stereo not given)	0.79	99*	0.1	93*	0
CNC(=O)[C@@]1(C)C=C[C@@H](Cc2ccccc2)N1C(=O)OC	-0.1	nt	nt	nt	nt
CC(CC(=O)Nc1ccc(Cl)c([N+](=O)[O-])c1)c1ccccc1 (stereo not given)	-8.7*	74*	0.2	76*	0.3
O=C(CCCN1C(=O)c2ccccc2C1=O)N1CCN(c2ccccn2)CC1	0.085	37	0.9	7	0.6
COc1ccccc1OCCOc1ccccc1/C=N/n1cnnc1	0.41	19	0.3	75*	0.8
O=C(O)CCC(=O)Nc1ccc(Cc2ccc(NC(=O)CCC(=O)O)c(O)c2)cc1O	-0.019	-10	1.2	-16	1.1
COc1ccc(C2c3c(oc4ccccc4c3=O)C(=O)N2CC2CCCO2)cc1 (stereo not given)	-0.73	41	0.8	20	0.6
Cc1cc(S(=O)(=O)NCC(C)C)ccc1OCC(=O)N1CCOCC1	1	-13	1.1	-13	1.1
CCOC(=O)c1nnn(-c2nonc2N)c1COc1ccc(F)cc1	-2.9	81*	0.9	14	0.2
COCCCn1c(SCC(=O)NC2CCCCC2)nnc1-c1ccncc1	0.34	-7	0.6	38	1.1
COc1ccc(S(=O)(=O)NCCC(=O)NC2CCCCCCC2)cc1	1.2	nt	nt	nt	nt
Cc1cccc(C)c1NC(=O)CSc1nnnn1C	0.32	-16	1.1	-13	1.2
CCOC(=O)CNC(=O)Cn1cnc2c(nnn2-c2ccc(C)cc2)c1=O	0.14	-16	1.1	-9	1.2
COc1cccc(NC(=O)N(CCCN2CCOCC2)C(C)c2cc3cccc(OC)c3o2)c1 (stereo not given)	0.13	67*	0.3	66*	0.3
S=C(NCc1cccs1)Nc1cccc(Cl)c1	-1.1	6	0.4	62*	0.9
CCC(C)NC(=O)C1c2ccccc2C(=O)N1Cc1ccccc1OC (stereo not given)	2	29	0.9	14	0.7
COc1ccc(CC(=O)N2CCCc3ccccc32)cc1	-0.36	20	0.4	55*	0.8
C=CCn1c(SCC(=O)Nc2nccs2)nnc1-c1cc2cccc(OC)c2o1	-0.022	-73	0.9	9	1.7
CC(C)Sc1nc(N2CCCC2)c2c(c1C#N)CC(C)(C)OC2	-2.3	87*	0.4	61*	0.1
CC(C)OCCCNCc1cccs1	1.1	-12	1.1	-11	1.1
CCOc1ccc(NS(=O)(=O)c2ccc3c(c2)oc(=O)n3C)cc1	0.017	25	0.9	7	0.8
COc1cc(NS(=O)(=O)N2CCCC2)cc(OC)c1OC	-0.42	-17	0.7	32	1.2
Cn1nc(-c2ccc(Cl)cc2)nc2c(=O)n(C)c(=O)nc1-2	-2.6	93*	0	98*	0.1
SMILES	Cav32 inh	CYP2C9 inhib	CYP2C19 activ	CYP2C19 inh	CYP2C9 activ
CC(C)(C)OC(=O)N1CCC[C@H]1c1nnc(SCc2ccccc2Cl)o1	nt	37	0.7	33	0.6
Cc1csc(NC(=O)CSc2nc3sc(C)c(C)c3c(=O)[nH]2)n1	0.063	86*	0.9	12	0.1
CCN(CC)S(=O)(=O)c1cccc(-c2nnc(SCc3nnc(-c4cccs4)o3)n2N)c1	0.65	76*	0.4	58*	0.2
O=C(O)CCC(=O)N1CCN(c2ccc(C(=O)c3ccc(F)cc3)cc2)CC1	0.99	-6	1	3	1.1
CN1CCN(C(=O)C2=C[C@H](c3csc4ccccc34)C[C@H](OCCCCO)O2)CC1	-0.2	nt	nt	nt	nt
CCCn1c(C)cc(=O)c2cc(NC(=O)c3cnccn3)ccc21	0.13	-9	1	0	1.1
CSc1nnc2c(n1)OC(C1CC=C(C)CC1)Nc1ccccc1-2 (stereo not given)	nt	-26	1.1	-9	1.3
Cc1c(Cl)cccc1-c1ccc(/C=N/n2cnnc2)o1	2.5	71*	0.1	88*	0.3
Nc1nc(N)nc(-c2ccc(Oc3ccccc3)cc2)n1	-0.027	51*	0.7	34	0.5
COc1ccc(N2C(=O)CCC(C(C)=O)=C2C)cc1	0.0023	8	0.8	24	0.9
CCOC(=O)C1=C(N)OC2=C(C(=O)CCC2)C1c1cccs1 (stereo not given)	0.47	80*	0.1	88*	0.2
COC(=O)CN(CCc1ccccc1)S(=O)(=O)c1ccc(OC)c(OC)c1	0.12	32	0	99*	0.7
O=C1C2CC=CCC2C(=O)N1c1n[nH]c(-c2ccccc2)n1 (stereo not given)	1.2	92*	0.2	80*	0.1
NS(=O)(=O)c1ccc(NCc2ccccc2OCc2ccccc2F)cc1	-1.5	75*	0.6	40	0.2
Cc1ccc(NC2=C(Cl)C(=O)OC2NC(=O)c2ccccc2)cc1 (stereo not given)	0.0016	nt	nt	nt	nt
Cc1nc2ccc(N3C(=O)CCC3=O)cc2[nH]1	-0.53	-10	1.1	-14	1.1
C=CCN1C(=O)C(O)(CC(=O)c2ccccc2)c2ccccc21 (stereo not given)	0.26	38	0.3	75*	0.6
COc1ccc(C2CC(C(F)(F)F)n3nc(C(=O)NCc4cn(C)nc4C)c(Cl)c3N2)cc1 (stereo not given)	0.73	-5	1	-3	1
Cc1ccc(/C=c2/sc3nnc(-c4ccccc4Cl)n3c2=O)o1	-1.3	68*	0.4	65*	0.3
N#CC1=C2SCN(Cc3ccco3)CN2C(=O)CC1c1cccc2ccccc12 (stereo not given)	0.21	42	1.1	-8	0.6
Cc1cccc(-c2nc(CS(=O)CC(=O)N3CCCCC3)c(C)o2)c1 (stereo not given)	0.49	70*	0.8	23	0.3
COc1cc2nc(SCC(=O)NCCc3ccccc3)n(Cc3ccco3)c(=O)c2cc1OC	0.78	96*	0.3	66*	0
COc1ccc(CNCCNC(=O)c2ccco2)c(OC)c1OC	0.59	-3	1	5	1
COc1ccc(CCNC(=O)c2c[nH]c3ccccc3c2=O)cc1OC	0.89	29	0.5	50*	0.7
CCOC(=O)N1CCN(C(=O)c2ccc3c(=O)n(CCC4=CCCCC4)c(=S)[nH]c3c2)CC1	0.0079	0	1	4	1
O=C(c1ccccc1)c1nc2ccccc2[nH]c1=O	-0.15	-6	0.6	44	1.1
O=C1Nc2ccccc2OC1CC(=O)N1CCN(c2cccc(C(F)(F)F)c2)CC1 (stereo not given)	-3.8	72*	0.7	28	0.3
O=C(C1CCCN(S(=O)(=O)c2cnc[nH]2)C1)N1CCN(c2ccc(Cl)cc2)CC1 (stereo not given)	-0.47	65*	0.6	38	0.3
c1ccc(-n2ncc3c(NCc4ccco4)ncnc32)cc1	-0.74	59*	0.5	50*	0.4
O=C(CCc1ccc(S(=O)(=O)NCCc2ccccc2)cc1)Nc1ccc2c(c1)OCO2	0.99	84*	0.1	90*	0.2
